Results as given in PubChem BioAssay AID720706 (Broad Institute, 2013).
The whole screen tested about 350,000 compounds, of which about 5,500 (1.6%) were called active.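 How the source made its calls: active means significant combined selectivity score with lowered wild-type GFP, culture density cut under 30%, mutant RFP and density less affected; inactive means any of these conditions unmet.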 The full list was thinned out, with actives kept by preference.

Experiment: GFP drop in mixed WT/humanized-ribosome E. coli culture – GFP/RFP fluorescence, OD600, single point, bacterial rRNA inhibitor project, primary screen (AID 720706)
Conditions: E. coli WT GFP vs humanized-ribosome RFP mutants, 24 h; GFP signal change (wild-type ribosome): stronger effect = lower value, DMSO median 0, no signal -100; OD600 change: measured here: OD600 growth, DMSO median 0, no signal -100; RFP signal change: measured here: RFP humanized mutant strains, DMSO median 0, no signal -100, concentration not given here

Question: With `Cc1cc(=O)[nH]c(N/N=C/c2c(C)nn(-c3ccccc3Cl)c2Cl)n1` as the compound, how does the GFP signal change (wild-type ribosome) read?
Answer: -2.91% (inactive)

Question: And the OD600 change?
Answer: 6.48%

Question: And the RFP signal change?
Answer: -1.95%

Question: What does the source list for `COCC(=O)N1CC(=O)N2[C@@H](CO)[C@@H](c3ccc(C#CC(C)C)cc3)[C@@H]2C1`?
Answer: GFP signal change (wild-type ribosome): -0.482% (inactive); OD600 change: 2.33%; RFP signal change: -1.33%

Question: What does the source list for `Cn1cnc(CCNC(=O)C[C@@H]2CC[C@H]3[C@@H](COC[C@@H](O)CN3C(=O)Nc3ccc(Cl)cc3)O2)c1`?
Answer: GFP signal change (wild-type ribosome): -23.1% (inactive); OD600 change: -23.2%; RFP signal change: -3.05%

Question: Which GFP signal change (wild-type ribosome) does the source give for `C[C@@H]1CC=CC[C@@H](c2ccccc2)NC(=O)[C@@H](Cc2ccccc2)N(C)C(=O)c2ccccc2O1` (mixture of isomers) here?
Answer: -3.7% (inactive)

Question: And the OD600 change?
Answer: -8.18%

Question: And the RFP signal change?
Answer: -0.954%

Question: Which GFP signal change (wild-type ribosome) does the source give for `CO[C@@H](CN(C)S(=O)(=O)c1ccc(F)cc1)[C@H](C)CN(C(=O)Nc1ccccc1F)[C@@H](C)CO` here?
Answer: -3.35% (inactive)

Question: What about the OD600 change of the same compound?
Answer: 0.819%

Question: What about the RFP signal change of the same compound?
Answer: -3.65%

Question: For `O=C(/C=C/c1ccc2c(c1)OCCO2)c1ccc(O)cc1`, which GFP signal change (wild-type ribosome) is on record?
Answer: -19.8% (active)

Question: What about the OD600 change of the same compound?
Answer: -11.6%

Question: What about the RFP signal change of the same compound?
Answer: 6.75%

Question: Which results are given for `C[C@@H]1CN([C@H](C)CO)C(=O)c2cc(NS(=O)(=O)c3ccc(F)cc3)ccc2O[C@@H]1CN(C)S(C)(=O)=O`?
Answer: GFP signal change (wild-type ribosome): 3.23% (inactive); OD600 change: 5.12%; RFP signal change: -0.699%

Question: Which GFP signal change (wild-type ribosome) does the source give for `CN(C(=O)CN(CCO)CC(=O)N(C)C(C)(C)Cc1ccccc1)C(C)(C)Cc1ccccc1` here?
Answer: -31.9% (inactive)

Question: What about the OD600 change of the same compound?
Answer: -35.7%

Question: And the RFP signal change?
Answer: -7.29%

Question: Which results are given for `O=C(C1CC1)N1CCCCN2[C@H](CO)[C@H](c3ccc(-c4cccc(F)c4)cc3)[C@H]2C1`?
Answer: GFP signal change (wild-type ribosome): -6.45% (inactive); OD600 change: -8.76%; RFP signal change: 3.12%

Question: Which GFP signal change (wild-type ribosome) does the source give for `Cc1ccc(S(=O)(=O)Nc2ccc3c(c2)C(=O)N([C@@H](C)CO)C[C@@H](C)[C@@H](CN(C)Cc2ccc(C(=O)Nc4ccccc4N)cc2)O3)cc1` here?
Answer: -3.29% (inactive)

Question: What about the OD600 change of the same compound?
Answer: -1.98%

Question: What about the RFP signal change of the same compound?
Answer: 14%

Question: What does the source list for `COC(=O)c1ccc(CSc2nc3ccccc3c(=O)n2-c2cccc(OC)c2)o1`?
Answer: GFP signal change (wild-type ribosome): 1.15% (inactive); OD600 change: -0.729%; RFP signal change: 0.461%

Question: What does the source list for `CC(C)Cc1nnc(NC(=O)CCc2ccccc2)s1`?
Answer: GFP signal change (wild-type ribosome): 2.89% (inactive); OD600 change: 0.415%; RFP signal change: 0.86%

Question: With `CC(=O)Nc1ccc(OC(=O)COc2ccc(Br)cc2)cc1` as the compound, how does the GFP signal change (wild-type ribosome) read?
Answer: 18.1% (inactive)

Question: And the OD600 change?
Answer: 16.8%

Question: What about the RFP signal change of the same compound?
Answer: 1.93%

Question: Which GFP signal change (wild-type ribosome) does the source give for `C/C=C/c1ccc2c(c1)O[C@H](CN(C)C(=O)Cc1ccncc1)[C@@H](C)CN([C@@H](C)CO)S2(=O)=O` here?
Answer: -0.815% (inactive)

Question: What about the OD600 change of the same compound?
Answer: -5.29%

Question: And the RFP signal change?
Answer: 0.444%

Question: Which results are given for `Cc1ccc(C(=O)N/C(=C\c2ccc(F)cc2)C(=O)NCCN2CCOCC2)cc1`?
Answer: GFP signal change (wild-type ribosome): 8.39% (inactive); OD600 change: 9.73%; RFP signal change: -0.48%

Question: Which GFP signal change (wild-type ribosome) does the source give for `O=C(c1cccc(F)c1)N1C[C@H]2[C@@H](c3ccccc31)[C@@H](CO)N2C(=O)Cc1ccccc1` here?
Answer: 2.22% (inactive)

Question: What about the OD600 change of the same compound?
Answer: 9.86%

Question: What about the RFP signal change of the same compound?
Answer: -2.34%

Question: Which results are given for `C/C=C/c1ccc([C@@H]2[C@@H](CO)N3C(=O)CN(C(=O)Nc4cccc(OC)c4)C[C@@H]23)cc1`?
Answer: GFP signal change (wild-type ribosome): -1.73% (inactive); OD600 change: -7.8%; RFP signal change: 3.44%

Question: Which results are given for `CN(c1ccccc1)S(=O)(=O)c1ccc(C(=O)NCc2cccnc2)cc1`?
Answer: GFP signal change (wild-type ribosome): -0.96% (inactive); OD600 change: -21.8%; RFP signal change: 0.05%

Question: Which GFP signal change (wild-type ribosome) does the source give for `N#Cc1ccc(-c2ccc([C@H]3[C@H](CO)N4C(=O)CN(C(=O)Cc5ccccc5)C[C@@H]34)cc2)cc1` here?
Answer: -1.02% (inactive)

Question: And the OD600 change?
Answer: -2.88%

Question: What about the RFP signal change of the same compound?
Answer: -0.285%

Question: For `Cc1ccccc1-c1ccc2c(c1)O[C@@H](CN(C)C(=O)Nc1ccc(F)cc1)[C@H](C)CN([C@@H](C)CO)S2(=O)=O`, which GFP signal change (wild-type ribosome) is on record?
Answer: -3.25% (inactive)

Question: What about the OD600 change of the same compound?
Answer: -11.6%

Question: And the RFP signal change?
Answer: -1.01%

Question: For `CCOC(=O)c1sc(/N=C/C2=C(O)CC(C)(C)CC2=O)c(C(=O)OCC)c1C`, which GFP signal change (wild-type ribosome) is on record?
Answer: -22.9% (active)

Question: What about the OD600 change of the same compound?
Answer: -5.5%

Question: And the RFP signal change?
Answer: -2.5%

Question: Which GFP signal change (wild-type ribosome) does the source give for `COC(=O)c1c(C)oc(C)c1S(=O)(=O)Nc1ccc(C(C)C)cc1` here?
Answer: -28.4% (active)

Question: And the OD600 change?
Answer: -12.4%

Question: And the RFP signal change?
Answer: -2.19%

Question: What does the source list for `CN(c1cccc(NC(=O)c2ccc(CN3CCc4ccccc4C3)cc2)c1)S(C)(=O)=O`?
Answer: GFP signal change (wild-type ribosome): -21.5% (active); OD600 change: -11.3%; RFP signal change: -3.92%

Question: For `COc1ccc(NC(=O)CN(Cc2ccccc2)S(C)(=O)=O)cc1OC`, which GFP signal change (wild-type ribosome) is on record?
Answer: 7.38% (inactive)

Question: What about the OD600 change of the same compound?
Answer: 3.04%

Question: What about the RFP signal change of the same compound?
Answer: 2.82%

Question: What does the source list for `CC(C)C[C@H](NC(=O)N1CCn2c1nc1ccccc12)C(=O)NC1CC1`?
Answer: GFP signal change (wild-type ribosome): 0.495% (inactive); OD600 change: 2.23%; RFP signal change: -1.23%

Question: Which GFP signal change (wild-type ribosome) does the source give for `CCCNC(=O)C[C@@H]1C[C@H]2c3cc(NC(=O)Nc4ccccc4F)ccc3O[C@H]2[C@H](CO)O1` here?
Answer: -3.87% (inactive)

Question: And the OD600 change?
Answer: -12.4%

Question: What about the RFP signal change of the same compound?
Answer: 1.51%

Question: Which GFP signal change (wild-type ribosome) does the source give for `Cc1[nH]c2ccccc2c1/C=C(/C#N)C(=O)NC(C)C` here?
Answer: -4.98% (inactive)

Question: And the OD600 change?
Answer: 5.32%

Question: And the RFP signal change?
Answer: -3.18%

Question: For `O=C(c1cccs1)N(Cc1cc2ccccc2[nH]c1=O)CC1CCCO1` (stereo unspecified), which GFP signal change (wild-type ribosome) is on record?
Answer: -0.275% (inactive)

Question: What about the OD600 change of the same compound?
Answer: -2.27%

Question: And the RFP signal change?
Answer: -1.32%

Question: For `Cc1nn(C)cc1C(=O)Nc1ccccc1Br`, which GFP signal change (wild-type ribosome) is on record?
Answer: 1.8% (inactive)

Question: And the OD600 change?
Answer: 6.79%

Question: What about the RFP signal change of the same compound?
Answer: -7.21%

Question: With `COc1ccc(OC)c(/C(C)=N\NC(=O)c2cc3cc(Cl)ccc3n2C)c1` as the compound, how does the GFP signal change (wild-type ribosome) read?
Answer: -24% (active)

Question: And the OD600 change?
Answer: -9.4%

Question: And the RFP signal change?
Answer: -0.802%

Question: Which GFP signal change (wild-type ribosome) does the source give for `Cc1cc(-c2ccc(C)c(S(=O)(=O)NC(C)Cc3ccco3)c2)on1` (stereo unspecified) here?
Answer: -34.9% (active)

Question: What about the OD600 change of the same compound?
Answer: -21.1%

Question: What about the RFP signal change of the same compound?
Answer: 0.997%

Question: Which GFP signal change (wild-type ribosome) does the source give for `CC1CCCCC12NC(=O)N(CC(=O)OCc1c(F)cccc1Cl)C2=O` (stereo unspecified) here?
Answer: -24.1% (active)

Question: And the OD600 change?
Answer: -16.3%

Question: What about the RFP signal change of the same compound?
Answer: 0.314%
